Laboratory results taken from PubChem BioAssay (NCI).
This is part of a sample that, as a whole, favours compounds with a hit. Of some 83,000 tested, about 20% had one in any assay.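 Testing used 96-well plates and a 48-hour single-concentration exposure. Example: -40 means 40% of the starting cells died.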 The source made the active and inactive calls. How the source made its calls: active means growth percent below 10; inactive means the rest.

Key:
Experiment in all cases: NCI-60 one-dose screen, 48 h (100 = growth as untreated, 0 = no growth, -100 = all killed)
[1] = tested on: NCI-H23 lung
[2] = tested on: NCI-H226 lung; conditions: 10 µM unless noted
[3] = tested on: NCI-H322M lung
[4] = tested on: HOP-62 NSCLC
[5] = tested on: NCI-H460 lung
[6] = tested on: HOP-92 NSCLC
[7] = tested on: NCI-H522 lung
[8] = tested on: A549/ATCC NSCLC
[9] = tested on: 786-0 renal
[10] = tested on: COLO 205 colon
[11] = tested on: DU-145 prostate
[12] = tested on: K-562 leukemia; conditions: 10 µM unless noted
[13] = tested on: MALME-3M melanoma
[14] = tested on: MDA-MB-231 breast
[15] = tested on: RXF 393 renal
[16] = tested on: SF-268 CNS
[17] = tested on: SF-295 CNS
[18] = tested on: SF-539 CNS
[19] = tested on: UACC-257 melanoma
[20] = tested on: M14 melanoma; conditions: 10 µM unless noted

Measured: growth

Oc1ccc(Cl)c(Nc2ncnc3c2cnn3CC(Cl)c2ccc(Br)cc2)c1 (centres undefined)
active: [6]; 10 µM unless noted 8.3% | [12] 1.88% | [15]; 10 µM unless noted -8.51%
inactive: [1]; 10 µM unless noted 65.8% | [2] 84% | [3]; 10 µM unless noted 67% | [4]; 10 µM unless noted 58.1% | [5]; 10 µM unless noted 67.1% | [7]; 10 µM unless noted 52.6% | [8]; 10 µM unless noted 53.9% | [9]; 10 µM unless noted 63.9% | [10]; 10 µM unless noted 90.9% | [11]; 10 µM unless noted 50.8% | [13]; 10 µM unless noted 57.4% | [14]; 10 µM unless noted 26.4% | [16]; 10 µM unless noted 26.7% | [17]; 10 µM unless noted 60.3% | [18]; 10 µM unless noted 29.1% | [19]; 10 µM unless noted 80.1%

COc1ccc(S(=O)(=O)Nc2ccc(-c3ccc4c(c3)NC(=O)/C4=C\c3ccc[nH]3)cc2)cc1OC
inactive: [3]; 10 µM unless noted 31.6% | [10]; 10 µM unless noted 39.8% | [11]; 10 µM unless noted 10.4% | [12] 28.7% | [16]; 10 µM unless noted 65% | [17]; 10 µM unless noted 56.1%
active: [1]; 10 µM unless noted -25.1% | [2] -37.8% | [4]; 10 µM unless noted 0.497% | [5]; 10 µM unless noted -52.5% | [6]; 10 µM unless noted 5.85% | [7]; 10 µM unless noted 2.96% | [8]; 10 µM unless noted -25.8% | [9]; 10 µM unless noted -9.09% | [13]; 10 µM unless noted -16.2% | [14]; 10 µM unless noted -46.1% | [15]; 10 µM unless noted -23% | [18]; 10 µM unless noted -46.5% | [19]; 10 µM unless noted -10.7%

Cc1ccc(C2CC(c3ccc(NC(=O)Nc4ccccc4)cc3)=NN2c2ccc(S(N)(=O)=O)cc2)cc1 (centres undefined)
active: [1]; 10 µM unless noted -95.8% | [2] -80.4% | [3]; 10 µM unless noted -96.5% | [4]; 10 µM unless noted -72.9% | [5]; 10 µM unless noted -86.1% | [6]; 10 µM unless noted -81.3% | [7]; 10 µM unless noted -84% | [8]; 10 µM unless noted -61.4% | [9]; 10 µM unless noted -87.9% | [10]; 10 µM unless noted -66.3% | [11]; 10 µM unless noted -76.2% | [12] 6.16% | [13]; 10 µM unless noted -96.5% | [14]; 10 µM unless noted -90.8% | [15]; 10 µM unless noted -91.3% | [16]; 10 µM unless noted -74.5% | [17]; 10 µM unless noted -71.2% | [18]; 10 µM unless noted -99.3% | [19]; 10 µM unless noted -71.6% | [20] -73.2%

CCCCCCCCc1cccc(CC(=O)Nc2ccc(C)cc2C(=O)O)c1
inactive: [1]; 10 µM unless noted 59.3% [25 µM] | [2] 65.3% [25 µM] | [3]; 10 µM unless noted 62.7% [25 µM] | [4]; 10 µM unless noted 54.8% [25 µM] | [5]; 10 µM unless noted 20.4% [25 µM] | [6]; 10 µM unless noted 83.8% [25 µM] | [7]; 10 µM unless noted 38.7% [25 µM] | [8]; 10 µM unless noted 31.4% [25 µM] | [9]; 10 µM unless noted 34.1% [25 µM] | [10]; 10 µM unless noted 59.1% [25 µM] | [11]; 10 µM unless noted 59.4% [25 µM] | [12] 28.9% [25 µM] | [13]; 10 µM unless noted 67.7% [25 µM] | [14]; 10 µM unless noted 66.5% [25 µM] | [15]; 10 µM unless noted 104% [25 µM] | [16]; 10 µM unless noted 61.9% [25 µM] | [17]; 10 µM unless noted 35.2% [25 µM] | [18]; 10 µM unless noted 37.1% [25 µM] | [19]; 10 µM unless noted 71.2% [25 µM]

COc1ccc(N=Nc2c(N)nn3c(-c4cc5ccccc5oc4=O)ccnc23)cc1
active: [2] 3.29% | [14]; 10 µM unless noted -3.18%
inactive: [1]; 10 µM unless noted 36.6% | [3]; 10 µM unless noted 63.4% | [4]; 10 µM unless noted 14.7% | [5]; 10 µM unless noted 17.2% | [6]; 10 µM unless noted 34.3% | [7]; 10 µM unless noted 72.7% | [8]; 10 µM unless noted 59.4% | [9]; 10 µM unless noted 15.6% | [10]; 10 µM unless noted 63.9% | [11]; 10 µM unless noted 61.9% | [12] 51.5% | [13]; 10 µM unless noted 49.3% | [15]; 10 µM unless noted 10.1% | [16]; 10 µM unless noted 57.8% | [17]; 10 µM unless noted 34.5% | [18]; 10 µM unless noted 15.2% | [19]; 10 µM unless noted 88.4%

CC/C(=C(/c1ccc(O)cc1)c1ccc(OCCN(C)C(=O)COCCOCCNC(=O)c2ccc3c(c2)CN([C@@H]2CCC(=O)NC2=O)C3=O)cc1)c1ccccc1
active: [14]; 10 µM 8.81%
inactive: [1]; 1 µM 99% | [1]; 10 µM 97% | [3]; 1 µM 101% | [3]; 10 µM 85.2% | [4]; 1 µM 93.4% | [4]; 10 µM 81% | [5]; 1 µM 111% | [5]; 10 µM 114% | [6]; 1 µM 26.9% | [6]; 10 µM 18.2% | [7]; 1 µM 91.7% | [7]; 10 µM 90% | [8]; 1 µM 89.4% | [8]; 10 µM 85.3% | [9]; 1 µM 94% | [9]; 10 µM 96.7% | [10]; 1 µM 91.3% | [10]; 10 µM 79.3% | [11]; 1 µM 107% | [11]; 10 µM 109% | [13]; 1 µM 64.1% | [13]; 10 µM 31.4% | [14]; 1 µM 25.5% | [15]; 1 µM 98.3% | [15]; 10 µM 99% | [16]; 1 µM 88.3% | [16]; 10 µM 83.7% | [17]; 1 µM 102% | [17]; 10 µM 94.8% | [18]; 1 µM 92.1% | [18]; 10 µM 91.1% | [19]; 1 µM 96.2% | [19]; 10 µM 95.5%

COc1ccc(C(=O)c2cc(C(C)=O)c3c(C)cc(C)cn23)cc1
active: [7]; 10 µM unless noted 2.3% | [15]; 10 µM unless noted 8.06%
inactive: [1]; 10 µM unless noted 47.7% | [2] 44.4% | [3]; 10 µM unless noted 76.8% | [4]; 10 µM unless noted 34.5% | [5]; 10 µM unless noted 45.4% | [6]; 10 µM unless noted 46.8% | [8]; 10 µM unless noted 45.3% | [9]; 10 µM unless noted 45.4% | [10]; 10 µM unless noted 92.7% | [11]; 10 µM unless noted 66.9% | [12] 86.4% | [13]; 10 µM unless noted 72.1% | [14]; 10 µM unless noted 75.3% | [16]; 10 µM unless noted 23.5% | [17]; 10 µM unless noted 31% | [18]; 10 µM unless noted 23.8% | [19]; 10 µM unless noted 79.2%
